Most compounds without a hit are left out; they make up all but 2.9% or so of the library.
ADAM10 inh: inhibitors of human ADAM10 | O14672 | recombinant ADAM10, EDANS/DABCYL FRET peptide cleavage, 3 h | inhibition, % at 7 µM | hit rate 0.62% among 370,000;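 active = inhibition above a per-campaign cutoff equal to the mean of compounds falling between control-based bounds plus 3 SD, cut at about 20% in these data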;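 also: 0% = DMSO wells while the 100% control is not disclosed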
PLC-beta3 inh: PLC-beta3 (human) inhibition, primary screen; hit rate 0.18% among 370,000; Purified PLC-beta3, fluorogenic substrate, fluorescence; inhibition, % at 12.2 µM; AID 720704; in the data active = inhibition above about 11%;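 also: 0% = median of compound wells on plate and 100% = full blocker control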
Target sequence (Q01970 whole entry, looked up): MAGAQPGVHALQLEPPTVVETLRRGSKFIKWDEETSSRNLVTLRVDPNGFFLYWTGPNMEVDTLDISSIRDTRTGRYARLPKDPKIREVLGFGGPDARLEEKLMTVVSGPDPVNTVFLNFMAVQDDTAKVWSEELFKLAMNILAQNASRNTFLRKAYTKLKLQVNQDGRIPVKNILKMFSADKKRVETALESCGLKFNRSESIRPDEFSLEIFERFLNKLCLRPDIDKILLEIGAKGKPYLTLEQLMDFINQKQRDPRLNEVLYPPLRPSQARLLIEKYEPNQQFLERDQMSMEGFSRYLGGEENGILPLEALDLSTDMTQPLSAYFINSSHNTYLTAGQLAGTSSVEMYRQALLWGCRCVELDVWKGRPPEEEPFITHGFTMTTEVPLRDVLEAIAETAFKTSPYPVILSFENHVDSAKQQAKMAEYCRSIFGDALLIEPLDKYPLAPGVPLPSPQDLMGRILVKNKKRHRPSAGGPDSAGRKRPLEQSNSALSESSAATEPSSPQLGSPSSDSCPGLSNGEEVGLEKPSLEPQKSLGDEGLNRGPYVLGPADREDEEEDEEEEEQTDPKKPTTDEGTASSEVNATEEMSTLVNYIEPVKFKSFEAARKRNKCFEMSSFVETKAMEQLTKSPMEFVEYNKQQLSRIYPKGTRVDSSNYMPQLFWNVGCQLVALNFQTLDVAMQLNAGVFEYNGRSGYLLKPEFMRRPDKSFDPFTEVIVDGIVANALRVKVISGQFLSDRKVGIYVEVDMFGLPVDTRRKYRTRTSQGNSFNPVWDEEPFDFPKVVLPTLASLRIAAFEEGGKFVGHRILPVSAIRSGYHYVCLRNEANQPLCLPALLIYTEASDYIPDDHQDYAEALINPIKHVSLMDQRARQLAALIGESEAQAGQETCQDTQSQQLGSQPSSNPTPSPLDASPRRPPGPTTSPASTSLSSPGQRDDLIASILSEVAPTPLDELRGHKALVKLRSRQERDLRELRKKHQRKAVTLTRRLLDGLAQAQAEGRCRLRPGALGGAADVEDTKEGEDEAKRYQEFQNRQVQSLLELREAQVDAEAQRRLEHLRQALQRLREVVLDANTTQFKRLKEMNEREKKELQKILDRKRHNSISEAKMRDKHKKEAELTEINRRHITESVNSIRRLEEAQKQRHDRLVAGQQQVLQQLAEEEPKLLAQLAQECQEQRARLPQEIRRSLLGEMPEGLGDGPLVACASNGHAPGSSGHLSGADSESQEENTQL
ADAM17 inh: ADAM17 inhibition, QFRET primary screen | P78536 | recombinant ADAM17, EDANS/DABCYL FRET peptide cleavage | inhibition, % at 6.95 µM | hit rate 0.83% among 370,000;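 active = inhibition above the mean of compounds lying between control limits plus 3 SD, set per campaign, cut at about 8.5% in these data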;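 also: 0% = DMSO-only wells as the low control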
PLCg1 inh: PLC-gamma1 (human) inhibition, primary screen. hit rate 0.84% among 370,000. purified PLC-gamma1, fluorogenic substrate, fluorescence. inhibition, % at 12.2 µM. P19174. AID 720700; in the data active = inhibition above about 9.5%
proKLK7 act: proKLK7 (human) activation, primary screen; P49862; purified proKLK7, EDANS-DABCYL substrate fluorescence; 100% is mature enzyme control, 0% vehicle; activation, % at 7 µM; hit rate 0.9% among 370,000;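 active = activation above the mean of all tested compounds plus 3 SD, computed per campaign excluding outliers beyond control limits, cut at about 13% in these data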
An asterisk follows results filed as active; i = inactive; . = not tested or not shown.

SMILES	ADAM10 inh	PLC-beta3 inh	ADAM17 inh	PLCg1 inh	proKLK7 act
Cc1cc(C)c2c(=N)c3ccccc3n(CCCCCCCCn3c4ccccc4c(=N)c4c(C)cc(C)nc43)c2n1	i	i	-141	i	37*
COc1ccc(CNC(=O)C[C@H]2C[C@H](C(=O)N3CCCCC3)[C@@]3(C)c4[nH]c5cc(-c6ccco6)ccc5c4CCN3C2=O)cc1OC	-244	-325	-68	-245	68*
CC(C)CN(C(=O)CCNC(=O)c1ccc([N+](=O)[O-])cc1)C1CCS(=O)(=O)C1 (stereo not drawn)	-2	11*	5	7	0
O=c1nccc(Nc2ccccc2)[nH]1	0	-3	-5	0	0
CCCCCCS(=O)[C@H]1CS(=O)(=O)C[C@@H]1S(=O)CCCCCC (stereo partly drawn)	6	11*	2	3	0
CC(C)CC(=O)Nc1ccc(C(=O)COC(=O)CN2C(=O)NC3(CCCCC3C)C2=O)cc1 (stereo not drawn)	-12	-4	-3	-3	1
CC1=NN(c2ccccc2)C(=O)/C1=C\c1ccc(Oc2ccc([N+](=O)[O-])cc2[N+](=O)[O-])cc1	6	4	3	20*	0
CCN(CC)S(=O)(=O)c1ccc2oc(C(=O)NCc3ccc(F)cc3)c(C)c2c1	22*	3	8.8*	0	0
Cc1ccccc1C1CCC2(CCC(=O)N2CC[C@@H](O)c2ccccc2)CC1 (stereo partly drawn)	-4	-2	-2	0	.
Cc1ccc[n+](-c2nc3ccccc3nc2[N-]S(=O)(=O)c2ccccc2)c1	-1	-8	-4	-1	1
CN(C)c1ccc(C(O)c2cc3ccccc3s2)cc1 (stereo not drawn)	13	-11	10*	-5	0
CCN(CC)c1ccc2cc(NC(=O)CCC(=O)O)c(=O)oc2c1	i	i	i	i	78*
COc1ccc(OC)c(/C=C/c2nc3ccccc3[nH]c2=O)c1	-60	-349	-23	-251	-6
CN1C(=O)c2cc(NC(=O)Cc3cccs3)ccc2OC[C@@H]2O[C@@H](CC(=O)N[C@H]3CCN(Cc4ccccc4)C3)CC[C@@H]21	1	-2	-1	-2	0
CCOC(=O)N1CCN(C(=O)c2ccc3c(c2)N(CC)CCS3)CC1	-206	i	-54	-428	14*
O=C(C[C@H]1C[C@H](C(=O)N2CCOCC2)[C@@]2(CCC3CCCC3)c3[nH]c4cc(-c5ccco5)ccc4c3CCN2C1=O)NCC12CC3CC(CC(C3)C1)C2	-101	-106	-32	-83	6
Cc1ccc(NC2CCCN(C(=O)CCN3CCCCO3)C2)cc1C (stereo not drawn)	3	3	-3	12*	1
Cc1ccc2c(c1)N(S(=O)(=O)c1ccc(CN3C(=O)c4cccnc4C3=O)s1)CCO2	10	-4	1	12*	0
Cc1cccc(/C=N/NC(=O)Cc2cccs2)c1	6	-8	2	-2	0
O=C(NCc1ccco1)C1CCCN(c2ncccn2)C1 (stereo not drawn)	-29	-9	-8	-9	0
COc1ccccc1OCCn1cc(/C=N/NC(N)=S)c2ccccc21	7	1	4	6	-1
CC(Sc1nnc(-c2ccccc2)c(-c2ccccc2)n1)C(=O)NCC1CCCO1 (stereo not drawn)	-3	-1	-3	12*	0
CCC(C)[C@H](NC(=O)N1CCn2c1nc1ccccc12)C(=O)NCCc1ccccc1 (stereo partly drawn)	11	-1	2	9.9*	0
COc1ccc(NC(=O)CN2CCN(c3nc(-c4cccc(OC)c4)cs3)CC2)cc1	20*	-3	9	2	0
COc1ccc(CCn2c(=N)c(C(=O)NCC3CCCO3)cc3c(=O)n4ccccc4nc32)cc1OC (stereo not drawn)	-18	-17	-5	-5	-1
SMILES	ADAM10 inh	PLC-beta3 inh	ADAM17 inh	PLCg1 inh	proKLK7 act
COC(=O)CC(=O)O[C@H]1C=C[C@@H](NC(=O)OC(C)(C)C)C1	-4	-2	-3	-2	1
COc1ccc2c(c1)OC[C@H]1[C@H]2N2C(=O)c3ccc(C)cc3NC(=O)[C@@]2(C)[C@H]1c1ccccc1	16	0	9.6*	0	-1
Nc1[nH]c(C(=O)c2ccccc2)c(-c2ccccc2Cl)c1C(=O)NCCc1c[nH]c2ccccc12	7	-16	4	-14	0
COc1ccc(CNC(=O)CCNS(=O)(=O)c2ccc3[nH]c(=O)oc3c2)cc1	4	0	2	1	1
COC1=C[C@H](C(=O)NC2CCN(Cc3ccccc3)CC2)[C@@]2(C)Cc3ccccc3[C@H]2CC1=O	-2	-1	2	0	0
COc1cc2c(cc1OC)C(c1cccs1)N(C(=O)c1cccnc1)CC2 (stereo not drawn)	4	4	-4	9.9*	0
CC(=O)[C@@]1(O)CC[C@H]2[C@@H]3CCC4=CC(=O)CC[C@]4(C)[C@H]3[C@@H](O)C[C@@]21C	13	6	4	11*	0
Cc1ccc(NC(=O)c2c(C(F)(F)F)nn(C)c2SCc2ccc(Cl)cc2)cc1C	17	6	7	5	0
COc1ccc(CNc2nc(NCc3ccc(OC)c(OC)c3)n(C(=O)c3cccs3)n2)cc1OC	18	-22	7	-13	199*
Cn1c(COc2ccccc2)nnc1SCC(=O)Nc1nnc(C2CC2)s1	-9	-10	-2	-1	0
O=C(NC1CCCCN(Cc2ccc(Cl)cc2)C1=O)c1ccc(F)cc1 (stereo not drawn)	0	0	-1	0	0
O=C(CN1CCN(c2ccc(F)cc2)CC1)Nc1ccccc1Br	-4	4	8	17*	0
CCCCn1c(SC(C)C(=O)c2ccc(OC)cc2)nc2cc(S(N)(=O)=O)ccc21 (stereo not drawn)	26*	2	20*	7	0
COc1ccc(CCNC(=O)c2ccc3nc4cc(Cl)ccc4c(=O)n3c2)cc1OC	-178	-225	-67	-160	-1
Cc1ccc(Cn2c(SCC(=O)N3CC(=O)Nc4ccccc43)nc3ccccc3c2=O)cc1	16	-1	8.9*	-4	-1
Cc1cccc(C)c1-n1nnnc1C(c1ccccc1OC(F)(F)F)N1CCN(C/C=C/c2ccccc2)CC1 (stereo not drawn)	7	8	5	12*	0
CNc1nnc(-c2ccc(N(C)C)cc2)s1	i	i	i	i	40*

Assay outcomes from PubChem BioAssay.
